Inconclusive results are not listed. Where a call stands in place of a potency, no number is given. Activity calls are given as the source filed them. The call rests on the fitted dose curve; in most records, active means well fitted inhibition curve with a large enough effect; inconclusive means small, poorly fitted or top-dose-only effect; inactive means no such curve, though single readings can be large or run the other way.

The test system of one assay is Zika virus NS2B-NS3 protease (unlinked complex). The assay is described as follows: Primary screen GU Rhodamine qHTS for Zika virus inhibitors: Unlinked NS2B-NS3 protease assay (AID 1347159). Further: nearly all actives have a fitted effect of over 60% in size. Further: potency means the concentration at half of the fitted maximal effect. Conditions: Recombinant ZIKV NS2B-NS3 protease, Rhodamine110 substrate fluorescence; series mostly up to 107 µM. The gist of the method: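 Noncovalent NS2B hydrophilic domain–NS3 protease domain complex (25 nM) preincubated 15 min at room temperature with compounds (up to 114 microM) in 10 mM Tris-HCl pH 8.0, 0.01% Tween 20; 1.5 microM Rhodamine110 substrate added, fluorescence change over 15 min fitted to Hill equation.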
Consider `CN(C)[C@@H]1C(=O)C(C(N)=O)=C(O)[C@@]2(O)C(=O)C3=C(O)c4c(O)ccc(Cl)c4[C@@](C)(O)C3C[C@@H]12` (stereo partly drawn), for which the Potency result is “inactive”.

For `CC(C)[C@H](NC(=O)c1nn(Cc2ccc(F)cc2)c2ccccc12)C(N)=O`, the Potency result was “inactive”.

For the molecule `COC1CCCC(C)OC(=O)Cc2cc(O)cc(O)c2C(=O)C1` (stereo not drawn), the Potency entry was “inactive”.

As for `CN1CCCCC1Cn1cc(C(=O)c2cc([N+](=O)[O-])ccc2I)c2ccccc21` (stereo not drawn), the Potency result is “inactive”.

Consider `CN1C(=O)[C@@H](Cc2c[nH]c3ccccc23)N=C(c2ccccc2F)c2ccccc21`, for which the Potency entry was “inactive”.

In the case of `C#C[C@]1(O)CC[C@H]2[C@@H]3CC[C@H]4Cc5nc6nc7ccccc7n6cc5C[C@]4(C)[C@H]3CC[C@@]21C`, the Potency result is “inactive”.

Consider `CCC1C2CC3C4N(C)c5ccccc5C45CC(C2C5O)N3C1O` (stereo not drawn), for which the Potency result is “inactive”.

`COc1cc(O)c2c(c1)CCC[C@@H](O)[C@H](O)C(=O)/C=C\C[C@H](C)OC2=O`: the Potency result was “inactive”.

For `CCCCCCC1C(=O)O[C@H](C)[C@H](NC(=O)c2cccc(NC=O)c2O)C(=O)O[C@@H](C)[C@@H]1OC(=O)CC(C)C` (stereo partly drawn), the Potency is 6.31 µM (active).

For `CCN1C[C@]2(COC)CC[C@H](O)[C@@]34C5C[C@@H]6[C@@H](OC)C[C@@](OC(C)=O)(C5[C@@H]6OC(C)=O)[C@H]([C@H](OC)C23)[C@@H]14` (stereo partly drawn), the Potency result is “inactive”.

For `C[C@]12CC[C@H](O)C[C@@]1(O)CC[C@@H]1[C@@H]2CC[C@]2(C)[C@@H](c3ccc(=O)oc3)CC[C@]12O`, the Potency entry was “inactive”.

On to `CN1C(=O)N(c2ccc(C#N)c(C(F)(F)F)c2)C(=O)[C@@]1(CO)c1ccccc1`, for which the Potency entry was “inactive”.

As for `CCCCCn1cc(C(=O)Oc2cccc3cccnc23)c2ccccc21`, the Potency result was “inactive”.

Take `CN=C(NS(=O)(=O)c1ccc(Cl)cc1)N1C[C@H](c2ccccc2)C(c2ccc(Cl)cc2)=N1`: the Potency entry is “inactive”.

For `COC1CC(O[C@H]2CC[C@@]3(C)C(CCC4C3CC[C@]3(C)C(C5=CC(=O)OC5)CCC43O)C2)OC(C)C1OC1OC(COC2OC(CO)C(O)C(O)C2O)C(O)C(O)C1O` (stereo partly drawn), the Potency entry was “inactive”.

Regarding `CN1Cc2c(ccc3c2OCO3)[C@@H]2[C@H]1c1cc3c(cc1C[C@@H]2O)OCO3`, the Potency entry is “inactive”.

For `CN(Cc1cccc(-c2ccncc2)c1)C(=O)Oc1ccc(-c2ccc(C(N)=O)cc2)cc1`, the Potency result was “inactive”.

With `CC1=CC2OC3CC(O)[C@](C)([C@@]2(C)C(O)C1=O)[C@]31CO1` (stereo partly drawn), the Potency entry was “inactive”.

Turning to `CC[C@H](O)[C@@H](C)[C@H]1O[C@@H]1C[C@H](C)/C=C/C=C(\C)[C@H]1OC(=O)C[C@H](O)CC[C@@](C)(O)[C@@H](OC(C)=O)/C=C/[C@@H]1C`, the Potency entry was “inactive”.

Turning to `COC(=O)C12C(=O)C(C)(O)C(=O)C1(C)C(C)=CC1C34CCC(OC3=O)C(C)(C)C4CCC12C` (stereo not drawn), the Potency entry was “inactive”.

As to `CCOc1ccc(Oc2ccc(OCc3cc(F)ccc3F)cc2)c(N)c1`, the Potency result was “inactive”.

Regarding `Cc1ccc2c(c1)[C@H]1CN(C)CC[C@H]1N2C(=O)CSc1nnnn1-c1ccc(Cl)cc1`, the Potency entry was “inactive”.

`C=C1C2(C)CC3C(C)(O)C4=CC(=O)OC(C)(C)C4=CCC3(C)C13C(=O)OC(C)C3(O)C2=O` (stereo not drawn): the Potency result is “inactive”.

With `CCCN(CCC)[C@@H]1CCc2ccc3[nH]c(C#N)cc3c2C1`, the Potency result is “inactive”.

As for `C[C@]12CC[C@H](O)C[C@@H]1CC[C@@H]1[C@@H]2CC[C@]2(C)[C@@H](C3=CC(=O)OC3)CC[C@]12O`, the Potency entry is “inactive”.

On to `CC1=CC(=O)[C@@H](O)[C@@]2(C)C1C[C@H]1OC(=O)[C@H](O)[C@@]3(O)[C@@H](C)[C@@H](O)[C@H](O)C2[C@@]13C` (stereo partly drawn), for which the Potency result is “inactive”.

With `c1ccc([C@@H]2C[C@H]2NC2CCNCC2)cc1`, the Potency result was “inactive”.

As to `CC(=O)OC[C@]12[C@H](OC(C)=O)C(=O)[C@@H]3[C@@H](O)[C@@]14O[C@@]3(C)COC(=O)c1cccnc1[C@@H](C)[C@H](C)C(=O)O[C@@H]([C@H](OC(C)=O)[C@@H]2OC(C)=O)[C@]4(C)O`, the Potency entry was “inactive”.

The subject of a further assay is Zika virus NS2B-NS3 protease (linked construct). The assay is described as follows: Primary screen NINDS Rhodamine qHTS for Zika virus inhibitors (AID 1347160). Further: nearly all actives have a fitted effect of over 55% in size. Conditions: purified NS2B-NS3 protease, Rhodamine110 substrate fluorescence; series mostly up to 57.1 µM. The gist of the method: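 Purified linked NS2B-NS3 protease (NS2B hydrophilic domain joined to NS3 protease by flexible linker), 25 nM in 10 mM Tris-HCl pH 8.0, 0.01% Tween 20. Compounds titrated, 15 min preincubation at room temperature; 1.5 microM Rhodamine110 substrate, FITC fluorescence change over 15 min.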
(In general: Quantitative high-throughput screening tests each substance at several concentrations.)
For `CN(C)[C@@H]1C(=O)C(C(N)=O)=C(O)[C@@]2(O)C(=O)C3=C(O)c4c(O)ccc(Cl)c4[C@@](C)(O)C3C[C@@H]12` (stereo partly drawn), the Potency result was “inactive”.

For the molecule `CC(C)[C@H](NC(=O)c1nn(Cc2ccc(F)cc2)c2ccccc12)C(N)=O`, the Potency entry is “inactive”.

For the molecule `COC1CCCC(C)OC(=O)Cc2cc(O)cc(O)c2C(=O)C1` (stereo not drawn), the Potency entry is “inactive”.

In the case of `CN1CCCCC1Cn1cc(C(=O)c2cc([N+](=O)[O-])ccc2I)c2ccccc21` (stereo not drawn), the Potency entry is “inactive”.

For the molecule `C=C1C(=O)CC2OC2(C)CC2OC(=O)C(=C)C2C(O)C1OC(=O)/C(C)=C\C` (stereo not drawn), the Potency entry was “inactive”.

Take `CC12CCC3C(C1)c1c(cc(O)c(C(=O)c4ccccc4)c1OC3(C)C)O2` (stereo not drawn): the Potency entry was “inactive”.

Turning to `CN1C(=O)[C@@H](Cc2c[nH]c3ccccc23)N=C(c2ccccc2F)c2ccccc21`, the Potency result is “inactive”.

Consider `CC(C)[C@H]1OC(=O)[C@H](Cc2ccccc2)N(C)C(=O)[C@@H](C(C)C)OC(=O)[C@H](Cc2ccccc2)N(C)C(=O)[C@@H](C(C)C)OC(=O)[C@H](Cc2ccccc2)N(C)C1=O`, for which the Potency result was “inactive”.

`CCC1C2CC3C4N(C)c5ccccc5C45CC(C2C5O)N3C1O` (stereo not drawn): the Potency entry was “inactive”.

In the case of `COc1cc(O)c2c(c1)CCC[C@@H](O)[C@H](O)C(=O)/C=C\C[C@H](C)OC2=O`, the Potency entry is “inactive”.

For the molecule `C[C@@H]1O[C@@H](OC2CCC3(C=O)C(CCC4C3CCC3(C)C(C5=CC(=O)OC5)C(O)CC43O)C2)[C@H](O)[C@H](O)[C@H]1O[C@@H]1O[C@H](CO)[C@@H](O)[C@H](O)[C@H]1O` (stereo partly drawn), the Potency result was “inactive”.

For the molecule `C=C(C)C(=O)O[C@H]1[C@@H]2[C@H](C)C(=O)O[C@@H]2C[C@@H](C)[C@@H]2C=CC(=O)[C@]21C`, the Potency result is “inactive”.

On to `CCN1C[C@]2(COC)CC[C@H](O)[C@@]34C5C[C@@H]6[C@@H](OC)C[C@@](OC(C)=O)(C5[C@@H]6OC(C)=O)[C@H]([C@H](OC)C23)[C@@H]14` (stereo partly drawn), for which the Potency entry was “inactive”.

For `C[C@]12CC[C@H](O)C[C@@]1(O)CC[C@@H]1[C@@H]2CC[C@]2(C)[C@@H](c3ccc(=O)oc3)CC[C@]12O`, the Potency entry is “inactive”.

Regarding `CN1C(=O)N(c2ccc(C#N)c(C(F)(F)F)c2)C(=O)[C@@]1(CO)c1ccccc1`, the Potency entry was “inactive”.

Turning to `CC(=O)O[C@H]1C[C@]2(O)[C@@H]3CC[C@@H]4C[C@@H](O)CC[C@]4(C)[C@H]3CC[C@]2(C)[C@H]1c1ccc(=O)oc1`, the Potency entry is “inactive”.

As for `CCCCCn1cc(C(=O)Oc2cccc3cccnc23)c2ccccc21`, the Potency entry was “inactive”.

On to `CN=C(NS(=O)(=O)c1ccc(Cl)cc1)N1C[C@H](c2ccccc2)C(c2ccc(Cl)cc2)=N1`, for which the Potency result is “inactive”.

For `COC1CC(O[C@H]2CC[C@@]3(C)C(CCC4C3CC[C@]3(C)C(C5=CC(=O)OC5)CCC43O)C2)OC(C)C1OC1OC(COC2OC(CO)C(O)C(O)C2O)C(O)C(O)C1O` (stereo partly drawn), the Potency result was “inactive”.

For `CN1Cc2c(ccc3c2OCO3)[C@@H]2[C@H]1c1cc3c(cc1C[C@@H]2O)OCO3`, the Potency result is “inactive”.

Consider `CN(Cc1cccc(-c2ccncc2)c1)C(=O)Oc1ccc(-c2ccc(C(N)=O)cc2)cc1`, for which the Potency entry was “inactive”.

With `CC1=CC2OC3CC(O)[C@](C)([C@@]2(C)C(O)C1=O)[C@]31CO1` (stereo partly drawn), the Potency entry is “inactive”.

Regarding `CC[C@H](O)[C@@H](C)[C@H]1O[C@@H]1C[C@H](C)/C=C/C=C(\C)[C@H]1OC(=O)C[C@H](O)CC[C@@](C)(O)[C@@H](OC(C)=O)/C=C/[C@@H]1C`, the Potency entry was “inactive”.

As to `CN(C(=O)C(c1ccccc1)c1ccccc1)[C@H](CN1CC[C@H](O)C1)c1ccccc1`, the Potency result was “inactive”.

In the case of `COC(=O)C12C(=O)C(C)(O)C(=O)C1(C)C(C)=CC1C34CCC(OC3=O)C(C)(C)C4CCC12C` (stereo not drawn), the Potency entry is “inactive”.

For `CCOc1ccc(Oc2ccc(OCc3cc(F)ccc3F)cc2)c(N)c1`, the Potency result is “inactive”.

As to `Cc1ccc2c(c1)[C@H]1CN(C)CC[C@H]1N2C(=O)CSc1nnnn1-c1ccc(Cl)cc1`, the Potency result is “inactive”.

Consider `C=C1C2(C)CC3C(C)(O)C4=CC(=O)OC(C)(C)C4=CCC3(C)C13C(=O)OC(C)C3(O)C2=O` (stereo not drawn), for which the Potency entry is “inactive”.

As to `Fc1cc(F)c2c(c1)C1C=CCC1C(c1cccnc1)N2` (stereo not drawn), the Potency entry was “inactive”.

With `CCCN(CCC)[C@@H]1CCc2ccc3[nH]c(C#N)cc3c2C1`, the Potency result was “inactive”.

On to `C[C@]12CC[C@H](O)C[C@@H]1CC[C@@H]1[C@@H]2CC[C@]2(C)[C@@H](C3=CC(=O)OC3)CC[C@]12O`, for which the Potency result is “inactive”.

In the case of `CC1=CC(=O)[C@@H](O)[C@@]2(C)C1C[C@H]1OC(=O)[C@H](O)[C@@]3(O)[C@@H](C)[C@@H](O)[C@H](O)C2[C@@]13C` (stereo partly drawn), the Potency result is “inactive”.

Turning to `c1ccc([C@@H]2C[C@H]2NC2CCNCC2)cc1`, the Potency result is “inactive”.

Consider `CC(=O)OC[C@]12[C@H](OC(C)=O)C(=O)[C@@H]3[C@@H](O)[C@@]14O[C@@]3(C)COC(=O)c1cccnc1[C@@H](C)[C@H](C)C(=O)O[C@@H]([C@H](OC(C)=O)[C@@H]2OC(C)=O)[C@]4(C)O`, for which the Potency entry is “inactive”.

As for `Cc1c(N[C@@H](c2nnc(-c3ccc(C#N)cc3)o2)[C@H](C)O)ccc(C#N)c1Cl`, the Potency result was “inactive”.
